The values below come from PubChem BioAssay (EPA / NIEHS).

The term AC50 denotes the midpoint of the concentration-response curve, whichever way the signal moves.

Where a structure was tested more than once in an assay, its records may differ in their call. Calls of active or inactive are those of the source. The calls were made as follows: active = hit-call score of the fitted dose curve at least 0.9, where 1 is the maximum; inactive = score below 0.9.

Sequence of Cytochrome P450 3A7 (Homo sapiens) (P24462 whole entry, looked up): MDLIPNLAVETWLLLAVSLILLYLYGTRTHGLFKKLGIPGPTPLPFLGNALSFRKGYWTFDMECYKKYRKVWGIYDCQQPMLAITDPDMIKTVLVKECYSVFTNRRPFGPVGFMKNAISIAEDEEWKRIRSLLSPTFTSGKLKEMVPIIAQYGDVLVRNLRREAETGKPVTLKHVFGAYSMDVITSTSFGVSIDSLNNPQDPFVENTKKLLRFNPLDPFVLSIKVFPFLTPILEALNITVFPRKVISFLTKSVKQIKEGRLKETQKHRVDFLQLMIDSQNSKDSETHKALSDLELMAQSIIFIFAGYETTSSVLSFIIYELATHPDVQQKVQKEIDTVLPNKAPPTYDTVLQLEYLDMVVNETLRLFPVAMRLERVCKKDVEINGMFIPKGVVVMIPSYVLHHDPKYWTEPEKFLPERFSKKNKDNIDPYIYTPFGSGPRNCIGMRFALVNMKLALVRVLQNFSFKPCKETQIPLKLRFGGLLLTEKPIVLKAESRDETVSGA

Read-out in the test: Cytochrome P450 3A7 (Homo sapiens) (UniProt P24462)
The test is described as follows: LTEA_HepaRG_CYP3A7: Life Technologies and Expression Analysis (LTEA) Assay for CYP3A7 using HepaRG (AID 2283492). To be noted: mRNA level, 48 h; actives raise or lower the signal. On the procedure: LTEA_HepaRG is a cell based, multiplexed-readout assay that uses HepaRG, a human liver cell line, with measurements taken at 48 hours after chemical dosing on a 96-well plate.LTEA_HepaRG_CYP3A7 is one of 102 assay component(s) measured in the LTEA HepaRG cell culture assay. It is a marker of NR mediated metabolism/Undifferentiated hepatocyte.Data from the assay component LTEA_HepaRG_CYP3A7 was analyzed into 1 endpoint. This assay endpoint, LTEA_HepaRG_CYP3A7, was analyzed with bidirectional fitting relative to DMSO as the negative control and baseline of activity. Using a type of inducible reporter, measures of mRNA induction for gain or loss-of-signal activity can be used to understand regulation of transcription factor activity. To generalize the intended target to other relatable targets, this assay endpoint is annotated to the cyp intended target family, where the subfamily is xenobiotic metabolism.
A total of 1060 chemcials from the ToxCast library were tested in eight-point concentration-response experiments. Cell culture and cytotoxicity assays were conducted at Thermo Fisher Scientific's Custom Services facility (Madison, WI). A single lot of human HepaRG cells (Thermo Fisher Scientific, Frederick, MD) was used for the cell culture experiments. 96-well format collagen type I coated plates of human HepaRG cells were prepared using established methods. Briefly, cryopreserved HepaRG cells were thawed, plated at a density of approximately 100,000 cells/well in HepaRG Thaw, Plate, and General Purpose media (HPRG770, Thermo Fisher Scientific), and incubated for 48 hours. 0.5% DMSO was selected as vehicle control to balance the requisite need of DMSO in HepaRG cultures to maintain differentiation (for example, baseline metabolism, proportions of hepatocytes vs. cholangiocytes), while enabling further hepatic receptor pathway activation (for example, PXR and CAR) in response to chemical exposure. 48 hours after plating, the culture medium was replaced with HepaRG Serum-Free Incudtion Media. Cells were exposed to each test chemical in duplicate and maintained in CO2 incubators for another 48 hours. Chemical plates were thawed to room temperature and 200x concentrations of treatment groups were prepared. 8-point conentration-reponse curves were made with the highest exposure at 100 uM, followed by half-log dilutions, all in 0.5% DMSO. Each test plate contained variouse controls, induction positive controls (1mM phenobarbital), cytotoxicity positive controls ([…] aflatoxin B1), vehicle controls (0.5% DMSO), and total lysis controls (0.5% DMSO). Cell morphology images were taken using an Essen IncuCyte FLR automated microscope, with six 96-well plates imaged in about 24 minutes. Images were captured and exported and JPEG files. Spent culture media was transfered to black-well plates for the LDH assay, and remaining media was sorted at -80 C for later use. Cells were treated with RLT buffer and frozen until shipped for gene expression analysis. Total RNA was isolated from the cell suspension in 75 uL of Buffer RLT (Qiagen, Germantown, MD 20874) by Quintiles/Expression Analysis (Durham, NC) using a custom isolation procedure. Total RNA from each plate well was transferred to a preamplification plate. Fluidigm's 96.96 Dynamic ArrayTM (Fluidigm, Amsterdam, the Netherlands) technology was used for gene expression analyses by quantitative reverse transcription polymerase chain reaction (qRT-PCR, performed by Quintiles/Expression Analysis, Durham, NC)89. Standard TaqManTM Assays (Applied Biosystems/ThermoFisher Scientific, Foster City, CA) were used to assess the expression of 93 genes selected based on their selectivity and sensitivity to important hepatic receptors known to be modulated by environmental chemicals; importance in human hepatocyte functionality; and hepatotoxicity. […]
With `CCCCOC(=O)c1ccccc1C(=O)OCCCC`, the compound was called inactive.

As to `CCOP(=S)(OCC)SCn1c(=O)oc2cc(Cl)ccc21`, the call was inactive.

In the case of `CCCN(CCC)c1c([N+](=O)[O-])cc(S(N)(=O)=O)cc1[N+](=O)[O-]`, the AC50 is 6.08 µM (active) and the result was inactive.

With `OC(c1ccc(Cl)cc1)(c1cncnc1)c1ccccc1Cl` (stereo not given), the AC50 is 11.9 µM (active).

`CCc1nn(C)c(C(=O)NCc2ccc(C(C)(C)C)cc2)c1Cl`: the AC50 is 0.35 µM (active).

For `CCNc1nc(Cl)nc(NCC)n1`, the call was inactive.

Take `CS/C(C)=N/OC(=O)N(C)SN(C)C(=O)O/N=C(\C)SC`: the call was inactive.

On to `COC(=O)C=C(C)OP(=O)(OC)OC`, for which the result was inactive.

In the case of `CCOc1cc(Oc2ccc(C(F)(F)F)cc2Cl)ccc1[N+](=O)[O-]`, the AC50 is 75.8 µM (active).

`O=C(O)c1nc(Cl)ccc1Cl`: the call was inactive.

Take `CCCCNC(=O)n1c(NC(=O)OC)nc2ccccc21`: the call was inactive.

For `COc1cnc(OC)n2nc(NS(=O)(=O)c3c(OCC(F)F)cccc3C(F)(F)F)nc12`, the outcome was inactive.

Consider `COc1nc(NC(C)C)nc(NC(C)C)n1`, for which the outcome was inactive.

For `CN(C)C(=S)SSC(=S)N(C)C`, the compound was classed as inactive.

As for `CNC(=S)S`, the outcome was inactive.

Take `CC1=C(C(=O)Nc2ccccc2)SCCO1`: the outcome was inactive.

For the compound `CCCC1COC(Cn2cncn2)(c2ccc(Cl)cc2Cl)O1` (stereo not given), the AC50 was 29.5 µM (active).

As to `COC(=O)C(C)Oc1ccc(Oc2ccc(Cl)cc2Cl)cc1` (stereo not given), the AC50 was 27.3 µM (active).

`CC(C)Oc1cc(-n2nc(C(C)(C)C)oc2=O)c(Cl)cc1Cl`: the compound was called inactive.

Turning to `Oc1ccccc1-c1ccccc1`, the result was inactive.

On to `N#CC(CCc1ccc(Cl)cc1)(Cn1cncn1)c1ccccc1` (stereo not given), for which the AC50 was 11.7 µM (active).

For `C=CCC1=C(C)[C@@H](OC(=O)[C@@H]2[C@@H](C=C(C)C)C2(C)C)CC1=O`, the result was inactive.

Consider `CCCCC(CC)COC(=O)c1ccccc1C(=O)OCC(CC)CCCC` (stereo not given), for which the outcome was inactive.

In the case of `Fc1ccc(Oc2ccnc3cc(Cl)cc(Cl)c23)cc1`, the AC50 was 79.4 µM (active).

Take `C=CC1(C)OC(=O)N(c2cc(Cl)cc(Cl)c2)C1=O` (stereo not given): the AC50 was 20.8 µM (active).

On to `CCOC(=O)C(Cl)Cc1cc(-n2nc(C)n(C(F)F)c2=O)c(F)cc1Cl` (stereo not given), for which the AC50 is 34.3 µM (active).

On to `O=C(Nc1ccccc1)Nc1ccnc(Cl)c1`, for which the compound was classed as inactive.

With `CC(C)(C)c1ccc(CSc2cnn(C(C)(C)C)c(=O)c2Cl)cc1`, the AC50 is 1.05 µM (active).

Turning to `CNC(=O)ON=CC(C)(C)SC`, the compound was classed as inactive.

Consider `COC(=O)N(OC)c1ccccc1COc1ccn(-c2ccc(Cl)cc2)n1`, for which the AC50 was 74 µM (active).

For the compound `CC1COC(Cn2cncn2)(c2ccc(Oc3ccc(Cl)cc3)cc2Cl)O1` (stereo not given), the outcome was inactive.

On to `CO/C=C(/C(=O)OC)c1ccccc1Oc1cc(Oc2ccccc2C#N)ncn1`, for which the outcome was inactive.

Consider `COC(=O)c1ccccc1C(=O)OC`, for which the call was inactive.

Regarding `CCNc1nc(Cl)nc(NC(C)C)n1`, the compound was classed as inactive.

As to `Cc1cc(Cl)ccc1OCC(=O)O`, the AC50 is 18.8 µM (active).

Regarding `CC(Oc1ccc(Cl)cc1Cl)C(=O)O` (stereo not given), the result was inactive.

As for `CC(C)C1(C)N=C(c2nc3ccccc3cc2C(=O)O)NC1=O` (stereo not given), the compound was classed as inactive.

For the compound `CCCCNC(=O)OCC#CI`, the AC50 is 50 µM (active).

Regarding `Cc1c(F)c(F)c(COC(=O)C2C(/C=C(\Cl)C(F)(F)F)C2(C)C)c(F)c1F` (stereo not given), the outcome was inactive.
